Results published in ChEMBL document CHEMBL4513146, “CO-ADD screening of Karazin Kharkiv National University (Ukraine) compounds”.
Measured potencies and affinities stand elsewhere.

Tests used:
Staphylococcus aureus = details: Concentration 32 ug.mL-1;; ASSAY_TEST Inhibition of Bacterial Growth; detection method Absorption (OD600); MEDIA CAMHB; plate type 384well; NBS; CORNING #3640; time 18 hr
Escherichia coli = details: Concentration 32 ug.mL-1;; ASSAY_TEST Inhibition of Bacterial Growth; detection method Absorption (OD600); MEDIA CAMHB; plate type 384well; NBS; CORNING #3640; time 18 hr

**Q.** Which Inhibition (Staphylococcus aureus) does the source give for `Cc1ccccc1Oc1nccn2c(=O)n(CC(=O)Nc3cc(F)ccc3F)nc12` here?
**A.** 11.37%

**Q.** What about the Inhibition (Escherichia coli) of the same compound?
**A.** -2.39%

**Q.** For `O=c1n(Cc2cccc(C(F)(F)F)c2)nc2c(S(=O)(=O)N3CCCCCC3)cccn12`, which Inhibition (Staphylococcus aureus) is on record?
**A.** 5.28%

**Q.** And the Inhibition (Escherichia coli)?
**A.** -7.6%

**Q.** For `COc1ccc(-c2cc3c4nnc(SCC(=O)Nc5cccc(C#N)c5)n4ccn3n2)cc1`, which Inhibition (Staphylococcus aureus) is on record?
**A.** 1.06%

**Q.** What about the Inhibition (Escherichia coli) of the same compound?
**A.** -0.96%

**Q.** Which results are given for `CCC(C)NC(=O)CSc1nnc2c(=O)n(Cc3ccc(F)cc3)ccn12` (configuration not stated)?
**A.** Inhibition (Staphylococcus aureus): 1.4%; Inhibition (Escherichia coli): -9%

**Q.** `O=C(Cn1nc2c(SC3CCCCC3)nccn2c1=O)N1CCN(c2ccccc2)CC1` was tested. Which Inhibition (Staphylococcus aureus) did it give?
**A.** 2.31%

**Q.** What about the Inhibition (Escherichia coli) of the same compound?
**A.** 0.18%

**Q.** With `CCOc1ccc(-n2ccn3c(SCC(N)=O)nnc3c2=O)cc1` as the compound, how does the Inhibition (Staphylococcus aureus) read?
**A.** 8.32%

**Q.** And the Inhibition (Escherichia coli)?
**A.** 3.76%

**Q.** For `COc1ccc(NC(=O)Cn2nc3c4cc(-c5ccc(Cl)cc5)nn4ccn3c2=O)c(OC)c1`, which Inhibition (Staphylococcus aureus) is on record?
**A.** 9.6%

**Q.** What about the Inhibition (Escherichia coli) of the same compound?
**A.** 5.1%

**Q.** Which Inhibition (Staphylococcus aureus) does the source give for `CCCNC(=O)Cn1nc2n(Cc3ccco3)c(=O)c3sccc3n2c1=O` here?
**A.** 2.17%

**Q.** What about the Inhibition (Escherichia coli) of the same compound?
**A.** -0.94%

**Q.** `Cc1nnc2c(=S)[nH]c3ccccc3n12` was tested. Which Inhibition (Staphylococcus aureus) did it give?
**A.** 19.6%

**Q.** What about the Inhibition (Escherichia coli) of the same compound?
**A.** 10.5%

**Q.** How did the Inhibition (Staphylococcus aureus) turn out when `CCOc1ccc(-n2ccn3c(SCC(=O)Nc4ccccc4C(F)(F)F)nnc3c2=O)cc1` was run?
**A.** 16.73%

**Q.** And the Inhibition (Escherichia coli)?
**A.** 2.18%

**Q.** Which results are given for `O=C(Cn1nc2c(SCc3ccc(Cl)cc3)nccn2c1=O)N1CCN(c2ccccc2)CC1`?
**A.** Inhibition (Staphylococcus aureus): -0.6%; Inhibition (Escherichia coli): -2.68%

**Q.** Which results are given for `CCCNC(=O)Cn1nc2cc(C)nc(Nc3cc(C)cc(C)c3)n2c1=O`?
**A.** Inhibition (Staphylococcus aureus): 13.08%; Inhibition (Escherichia coli): 0.71%

**Q.** What does the source list for `CCc1ccc(NC(=O)Cn2nc3n(Cc4cccs4)c(=O)c4sccc4n3c2=O)cc1`?
**A.** Inhibition (Staphylococcus aureus): -0.38%; Inhibition (Escherichia coli): 5.1%

**Q.** What does the source list for `CCc1nnc2ccc(S(=O)(=O)N(Cc3cccc(F)c3)c3ccc(OC)cc3)cn12`?
**A.** Inhibition (Staphylococcus aureus): 7.39%; Inhibition (Escherichia coli): -21.14%

**Q.** Which results are given for `O=C(Cn1nc2c(Oc3ccccc3)nccn2c1=O)Nc1ccc(Br)cc1F`?
**A.** Inhibition (Staphylococcus aureus): -5.68%; Inhibition (Escherichia coli): -11.64%

**Q.** Which Inhibition (Staphylococcus aureus) does the source give for `Cc1ccc(NC(=O)Cn2nc3ccc(-c4ccc(Cl)cc4)nn3c2=O)cc1` here?
**A.** 0.77%

**Q.** And the Inhibition (Escherichia coli)?
**A.** -0.85%

**Q.** With `CCc1nnc2c(S(=O)(=O)N(Cc3cccc(C)c3)c3cccc(Cl)c3)cccn12` as the compound, how does the Inhibition (Staphylococcus aureus) read?
**A.** 2.53%

**Q.** And the Inhibition (Escherichia coli)?
**A.** -7.38%

**Q.** What does the source list for `Cc1cc(C)cc(Nc2nc(C)cc3nn(CC(=O)Nc4ccc(Cl)cc4)c(=O)n23)c1`?
**A.** Inhibition (Staphylococcus aureus): -9.56%; Inhibition (Escherichia coli): 0.58%

**Q.** What does the source list for `COC(=O)c1ccc(NC(=O)Cn2nc3c4cc(-c5ccc(Cl)cc5)nn4ccn3c2=O)cc1`?
**A.** Inhibition (Staphylococcus aureus): 1.97%; Inhibition (Escherichia coli): 4.04%

**Q.** How did the Inhibition (Staphylococcus aureus) turn out when `Cc1cc(C)cc(N(Cc2ccc(F)cc2)S(=O)(=O)c2cccn3c(C)nnc23)c1` was run?
**A.** -7.01%

**Q.** What about the Inhibition (Escherichia coli) of the same compound?
**A.** -9.2%

**Q.** With `CSc1cccc(NC(=O)Cn2nc3c(N4CCCC4)nccn3c2=O)c1` as the compound, how does the Inhibition (Staphylococcus aureus) read?
**A.** -20.72%

**Q.** And the Inhibition (Escherichia coli)?
**A.** -10.95%

**Q.** Which results are given for `COc1cc(NC(=O)Cn2nc3ccc(SCc4ccc(Cl)cc4)nn3c2=O)cc(OC)c1`?
**A.** Inhibition (Staphylococcus aureus): -3.52%; Inhibition (Escherichia coli): -10.62%

**Q.** Which Inhibition (Staphylococcus aureus) does the source give for `CSc1cccc(NC(=O)Cn2nc3c(Sc4ccc(C)cc4C)nccn3c2=O)c1` here?
**A.** -13.41%

**Q.** What about the Inhibition (Escherichia coli) of the same compound?
**A.** -16.34%

**Q.** With `Cc1cccc(C)c1NC(=O)Cn1c(=O)c2nnc(C(C)C)n2c2ccccc21` as the compound, how does the Inhibition (Staphylococcus aureus) read?
**A.** 9.36%

**Q.** What about the Inhibition (Escherichia coli) of the same compound?
**A.** 1.82%

**Q.** What does the source list for `O=C1CCCN1c1ccc(Cn2nc3ccc(-c4ccccc4)nn3c2=O)cc1`?
**A.** Inhibition (Staphylococcus aureus): -3.3%; Inhibition (Escherichia coli): -6.97%

**Q.** What does the source list for `COC(=O)c1ccccc1NC(=O)Cn1nc2c(Oc3ccccc3C)nccn2c1=O`?
**A.** Inhibition (Staphylococcus aureus): 4.43%; Inhibition (Escherichia coli): -5.27%
